The record followed here is PubChem BioAssay (NCI).

Test systems include NCI-H23 lung; NCI-H226 lung; NCI-H322M lung; HOP-62 NSCLC; NCI-H460 lung; HOP-92 NSCLC; NCI-H522 lung; A549/ATCC NSCLC; 786-0 renal; COLO 205 colon; DU-145 prostate; K-562 leukemia; MALME-3M melanoma; MDA-MB-231 breast; RXF 393 renal; SF-268 CNS; SF-295 CNS; SF-539 CNS; UACC-257 melanoma; M14 melanoma.
Common to all, as to assay: NCI-60 one-dose screen, 48 h (100 = growth as untreated, 0 = no growth, -100 = all killed)
What all share (conditions): 10 µM

The panel holds about 83,000 compounds, 20% with a hit somewhere; the sample as a whole holds those more often.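 Values shown are percent growth following 48 h exposure of cells in 96-well plates to a single concentration of compound; below 10 was considered active.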 A number with no mark means an inactive call. Active and inactive are the calls of the source.

Turning to `CC(=O)O[C@H]1CC[C@@]2(C)[C@@H](CC[C@@H]3[C@@H]2CC[C@]2(C)C=C(C=O)C[C@@H]32)C1`, the growth in the experiment with NCI-H23 lung is 73.6%; in the experiment on NCI-H226 lung it was 119%; in the experiment on NCI-H322M lung, 90.9%; with HOP-62 NSCLC it was 33.3%; in the experiment with NCI-H460 lung it was 103%; with HOP-92 NSCLC, 76.2%. For the same compound, the growth with NCI-H522 lung is 93.1%; with A549/ATCC NSCLC, 95.3%; in the experiment on 786-0 renal, 102%; in the experiment on COLO 205 colon, 95.4%; in the experiment on DU-145 prostate, 49.5%; in the experiment with K-562 leukemia, 82.3%. In addition, the growth with MALME-3M melanoma was 66.8%; in the experiment on MDA-MB-231 breast it was 103%; with RXF 393 renal, 120%; in the experiment with SF-268 CNS it was 66.6%; with SF-295 CNS, 97.1%; in the experiment with SF-539 CNS it was 92.7%. Also, the growth in the experiment on UACC-257 melanoma was 98.6%; in the experiment on M14 melanoma it was 65.3%.

With `COc1ccc(N2CCN(c3nc(-c4ccccc4)c(C#N)c(=O)[nH]3)CC2)cc1`, the growth was 98.7% in the experiment with NCI-H23 lung; 107% with NCI-H226 lung; 94.6% in the experiment with NCI-H322M lung; 91.8% in the experiment on HOP-62 NSCLC; 103% with NCI-H460 lung; 92.4% in the experiment on HOP-92 NSCLC. The growth with NCI-H522 lung is 92.7%; in the experiment with A549/ATCC NSCLC it was 104%; in the experiment with 786-0 renal, 103%; with COLO 205 colon, 102%; with DU-145 prostate it was 107%; in the experiment with K-562 leukemia it was 87.6%. Further, the growth was 80.8% in the experiment on MALME-3M melanoma; 106% in the experiment with MDA-MB-231 breast; 105% in the experiment on RXF 393 renal; 108% in the experiment on SF-268 CNS; 102% with SF-295 CNS; 99.6% with SF-539 CNS. The growth is 109% in the experiment with UACC-257 melanoma and 96.8% in the experiment with M14 melanoma.

Turning to `C[C@@H]1N=C(c2ccc(Br)cc2)Nc2nc3ccccn3c2C1=O`, the growth was 53.7% in the experiment with NCI-H23 lung; 68.3% with NCI-H226 lung; 74% with NCI-H322M lung; 55.8% with HOP-62 NSCLC; 32.5% with NCI-H460 lung; 59.5% with HOP-92 NSCLC. In addition, the growth with NCI-H522 lung was 34.8%; in the experiment with A549/ATCC NSCLC, 54.7%; with 786-0 renal it was 83.1%; with COLO 205 colon, 26.3%; in the experiment on DU-145 prostate it was 87.7%; in the experiment with K-562 leukemia it was 24.3%. Moreover, the growth with MALME-3M melanoma is 51.8%; with MDA-MB-231 breast, 52.7%; in the experiment on RXF 393 renal it was 68.2%; in the experiment with SF-268 CNS it was 83.4%; in the experiment on SF-295 CNS, 40.9%; in the experiment with SF-539 CNS, 74.6%. Also, the growth in the experiment on UACC-257 melanoma is 69.9%; in the experiment on M14 melanoma it was 31.8%.

For the compound `COc1ccc(C2CC(c3ccc(-c4ccccc4)cc3)=NN2c2ccc(S(N)(=O)=O)cc2)cc1` (stereo not given), the growth in the experiment on NCI-H23 lung was 80.9%; with NCI-H226 lung, 74.9%; with NCI-H322M lung it was 68.5%; with HOP-62 NSCLC, 90.8%; in the experiment with NCI-H460 lung it was 41.9%; with HOP-92 NSCLC it was 35.6%. Besides, the growth in the experiment on NCI-H522 lung is 40.3%; in the experiment with A549/ATCC NSCLC it was 47.3%; in the experiment with 786-0 renal, 92.1%; in the experiment with COLO 205 colon it was 83.8%; in the experiment with DU-145 prostate, 83.2%; in the experiment on K-562 leukemia, 52.7%. The growth in the experiment with MALME-3M melanoma is 95.8%; in the experiment with MDA-MB-231 breast, 69.6%; with RXF 393 renal, 73.3%; in the experiment with SF-268 CNS, 68%; in the experiment on SF-295 CNS, 86.5%; in the experiment on SF-539 CNS, 98.7%. Besides, the growth in the experiment with UACC-257 melanoma is 82.7%; in the experiment on M14 melanoma it was 89.6%.

Consider `N=C(N)c1ccc(-c2ccc(-c3ccccc3)s2)cc1F`, for which the growth was -65.9% (active) with NCI-H23 lung; -62.7% (active) in the experiment with NCI-H226 lung; -88.5% (active) in the experiment with NCI-H322M lung; -83% (active) with HOP-62 NSCLC; -79.5% (active) in the experiment on NCI-H460 lung; -83.7% (active) in the experiment with HOP-92 NSCLC. Besides, the growth in the experiment on NCI-H522 lung was -75.2% (active); in the experiment with A549/ATCC NSCLC, -74.2% (active); in the experiment on 786-0 renal, -85% (active); in the experiment on COLO 205 colon, -78.1% (active); with DU-145 prostate, -95.5% (active); with K-562 leukemia, -70.8% (active). For the same compound, the growth was -76.7% (active) with MALME-3M melanoma; -82.3% (active) in the experiment with MDA-MB-231 breast; -86.9% (active) with RXF 393 renal; -84.6% (active) in the experiment on SF-268 CNS; -77.9% (active) in the experiment with SF-295 CNS; -97.3% (active) with SF-539 CNS. For the same compound, the figures for the growth with UACC-257 melanoma and with M14 melanoma were -84.1% (active) and -93.1% (active), respectively.

Regarding `CCCCn1c(=O)[nH]c(N)c(C(c2ccc(Cl)cc2)c2c(N)[nH]c(=O)n(CCCC)c2=O)c1=O`, the growth with NCI-H23 lung is 53.9%; in the experiment on NCI-H226 lung, 58.7%; in the experiment with NCI-H322M lung, 63.6%; in the experiment on HOP-62 NSCLC it was 59.1%; in the experiment with NCI-H460 lung, 32%; in the experiment with HOP-92 NSCLC, 54.7%. Besides, the growth in the experiment on NCI-H522 lung was 37.9%; in the experiment with A549/ATCC NSCLC it was 40.2%; with 786-0 renal, 41%; with COLO 205 colon, 43.9%; in the experiment on DU-145 prostate it was 65.7%; in the experiment with K-562 leukemia, 28.7%. The growth in the experiment with MALME-3M melanoma was 68.9%; in the experiment on MDA-MB-231 breast, 54.4%; with RXF 393 renal, 18.7%; with SF-268 CNS, 38.1%; with SF-295 CNS it was 35.2%; with SF-539 CNS it was 43.9%. The growth in the experiment with UACC-257 melanoma was 41%; with M14 melanoma, 35%.

On to `COc1cc(C2CC(=O)Nc3c2c(C)nn3-c2nc3ccccc3[nH]2)cc(OC)c1O` (stereo not given), for which the growth was 36.8% in the experiment on NCI-H23 lung; 66% in the experiment with NCI-H226 lung; 80.4% in the experiment on NCI-H322M lung; 88.6% in the experiment with HOP-62 NSCLC; 36.2% with NCI-H460 lung; 32% in the experiment on HOP-92 NSCLC. Further, the growth in the experiment on NCI-H522 lung is 64.8%; in the experiment with A549/ATCC NSCLC, 40.1%; in the experiment with 786-0 renal, 53.1%; in the experiment on COLO 205 colon, 106%; with DU-145 prostate it was 96.4%; with K-562 leukemia, 75.7%. Besides, the growth in the experiment on MALME-3M melanoma is 47.3%; with MDA-MB-231 breast it was 7.76% (active); with RXF 393 renal, 10.4%; in the experiment with SF-268 CNS, 40.1%; in the experiment with SF-295 CNS, -34.2% (active); with SF-539 CNS it was 72.8%. Besides, the values for the growth in the experiment on UACC-257 melanoma and in the experiment on M14 melanoma were 44.4% and 9.64% (active), respectively.

In the case of `COc1cc(C)c2sc3ccccc3c(=O)c2c1NCCN(C)C`, the growth with NCI-H23 lung is 76.3%; in the experiment on NCI-H226 lung, 74%; in the experiment with NCI-H322M lung, 90.6%; in the experiment on HOP-62 NSCLC, 67.7%; with NCI-H460 lung, 22.2%; in the experiment with HOP-92 NSCLC it was 19.1%. Besides, the growth in the experiment on NCI-H522 lung is 80.1%; in the experiment with A549/ATCC NSCLC, 28.8%; with 786-0 renal, 65.9%; in the experiment with COLO 205 colon it was 16.1%; with DU-145 prostate, 77.1%; with K-562 leukemia, -1.18% (active). Further, the growth is 38.9% in the experiment with MALME-3M melanoma; 27.9% with MDA-MB-231 breast; 59.3% with RXF 393 renal; 61.3% in the experiment with SF-268 CNS; 53.6% in the experiment with SF-295 CNS; 66.7% with SF-539 CNS. Further, the growth in the experiment on UACC-257 melanoma is -22.8% (active); with M14 melanoma, 24%.
